In all, about 220,000 compounds went through this assay and about 1,600 (0.73%) were called active. The sample as a whole holds a higher share of actives than the screen did. Values without a mark were called inactive.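 Rule for the calls: active = inhibition above about 70% (limit read from the data); inactive = the rest.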
molecular target: 14-3-3 protein zeta/delta (Bos taurus) (UniProt P63103); experiment: inhibitors of 14-3-3 zeta/Bad binding, primary screen, biochemical, TR-FRET, bovine 14-3-3 zeta (AID 781); settings: TR-FRET 14-3-3zeta/Dy647-pBad peptide displacement, 1 h; at 21.7 µM; hits give high values;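 note: 0% = full 14-3-3 plus peptide FRET controls and 100% = background without 14-3-3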
Sequence (P63103 whole entry, looked up): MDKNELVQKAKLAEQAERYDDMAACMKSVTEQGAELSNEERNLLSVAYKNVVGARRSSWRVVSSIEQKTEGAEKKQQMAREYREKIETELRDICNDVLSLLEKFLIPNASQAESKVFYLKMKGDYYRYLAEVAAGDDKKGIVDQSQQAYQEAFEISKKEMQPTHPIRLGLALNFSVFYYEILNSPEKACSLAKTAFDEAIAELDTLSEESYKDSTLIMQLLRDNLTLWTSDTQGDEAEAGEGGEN

Row | SMILES | inhibition
1 | O=C1NC(=O)N(CCc2ccc(F)cc2)C(=O)/C1=C/C=C/c1ccccc1 | 4.29%
2 | COC(=O)N1C(c2ccccc2)C1c1ccccc1 (stereo not given) | -6.04%
3 | COc1ccc(CN2CCN(c3ccccc3F)CC2)c(OC)c1 | 52.2%
4 | CN1CCN(C(=O)COc2ccc(C(C)(C)C)cc2Br)CC1 | -3.25%
5 | Cc1cc(N2C(=O)C3CCCN3C2c2ccc(Cl)c(Cl)c2)no1 (stereo not given) | 5.89%
6 | O=c1[nH]c(=O)n(CCc2ccc(F)cc2)c(O)c1/C=N/N1CCCCC1 | -6.68%
7 | Cc1ccsc1C(=O)C1CCCN(Cc2ccc(O)cc2)C1 (stereo not given) | -11.4%
8 | CCCCC(=O)N/N=C/c1c(O)n(CCC2=CCCCC2)c(=O)[nH]c1=O | -15.6%
9 | CCC1(C)CC(CCNCc2ccc(N(C)C)cc2)(c2ccc(F)cc2)CCO1 (stereo not given) | -2.86%
10 | Fc1cccc(F)c1CN1CCN(Cc2c(F)cccc2F)CC1 | -4.69%
11 | O=C(COc1ccc2ccccc2c1)N1CCN(Cc2ccncc2)CC1 | 87.2% (active)
12 | Fc1ccc(N2CCN(Cc3ccc4c(c3)OCO4)CC2)cc1 | 70.2% (active)
13 | Cc1ccc(-n2c(O)c(C=NCC3CCCO3)c(=O)[nH]c2=O)c(C)c1 (stereo not given) | 5.29%
14 | O=C(Cc1ccccc1[N+](=O)[O-])N1CCN(Cc2ccc3c(c2)OCO3)CC1 | -4.2%
15 | CC(C)c1ccc(OCC(=O)N2CCN(C)CC2)c(Br)c1 | 3.12%
16 | O=C(Cc1ccccc1)N1CCN(C2CCCCCC2)CC1 | 27.6%
17 | CC(C)Oc1cccc(C(=O)C2CCCN(C3CCOCC3)C2)c1 (stereo not given) | -13%
18 | c1cc2c(cc1[C@H]1OC[C@H]3[C@@H]1CO[C@@H]3c1ccc3c(c1)OCO3)OCO2 | -2.89%
19 | CN1CCN(Cc2ccccc2C(F)(F)F)CC1 | 70.1% (active)
20 | CN1CCN(Cc2ccc(OC(F)(F)F)cc2)CC1 | 78.5% (active)
21 | Fc1ccc(C2N3CCCN23)cc1 (stereo not given) | -6.34%
22 | CC(C)CN1CCN(Cc2ccccc2C(F)(F)F)CC1CCO (stereo not given) | -9.76%
23 | O=c1[nH]c(=O)n(-c2ccccc2)c(O)c1C=NC12CN3CN(CN(C3)C1)C2 | -5.55%
24 | Cc1ccc(CN2CCCC(C(=O)c3ccc4c(c3)OCO4)C2)cc1C (stereo not given) | -6.26%
25 | COc1ccccc1CN1CCN(C(=O)Cc2ccccc2)CC1 | 75.5% (active)
